These results are taken from PMC7862700, “An all-to-all approach to the identification of sequence-specific readers for epigenetic DNA modifications on cytosine”.

Common to all, as to assay: DAPPL (digital affinity profiling via proximity ligation, sequencing); 10 mM Tris-HCl pH 7.5, 50 mM NaCl, 1 mM DTT, 4% glycerol, room temperature, 30 min; GST-TFs on glutathione beads, 16-mer random dsDNA library, 0.1% formaldehyde crosslink after washing; high values mean tight binding
One assay addresses T1, FEV (Homo sapiens, UniProt Q99581 1-238).
T1 sequence: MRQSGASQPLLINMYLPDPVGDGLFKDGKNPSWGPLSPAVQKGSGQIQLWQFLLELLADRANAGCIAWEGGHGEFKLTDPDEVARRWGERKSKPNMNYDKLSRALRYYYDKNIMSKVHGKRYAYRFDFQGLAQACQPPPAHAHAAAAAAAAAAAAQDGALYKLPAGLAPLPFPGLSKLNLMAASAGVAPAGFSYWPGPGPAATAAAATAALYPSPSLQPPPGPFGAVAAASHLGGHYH
As to conditions: protein: recombinant; tags: N-terminal GST; dsDNA, one strand shown. Summed up: (§1)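 Human transcription factors carrying a GST fusion were produced in yeast, bound to glutathione beads, tagged with DNA barcodes and pooled together with a tag-only sample. Each pool was held with 200 nmole of a random double-stranded 16-mer DNA library in Tris/NaCl/DTT/glycerol buffer for 30 min at room temperature, then washed, crosslinked in 0.1% formaldehyde, proximity-ligated with BsaI/T4 ligase (1 h, 37 °C), PCR-amplified and sequenced on an Illumina NextSeq500. Binding signal is the read frequency of each hexamer for a given factor divided by its frequency in the tag-only sample.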

The next assay addresses ETV5 (Homo sapiens, UniProt P41161 1-510). As to conditions: protein: recombinant; tags: N-terminal GST; dsDNA, one strand shown. In a few lines: as §1
A further assay deals with HSF1 (Homo sapiens, UniProt Q00613 1-529). Conditions: protein: recombinant; tags: N-terminal GST; chain copies: 3; dsDNA, one strand shown. In a few lines:
as §1

The target of another assay is T2, SPIC (Homo sapiens, UniProt Q8N5J4 1-248).
T2 sequence: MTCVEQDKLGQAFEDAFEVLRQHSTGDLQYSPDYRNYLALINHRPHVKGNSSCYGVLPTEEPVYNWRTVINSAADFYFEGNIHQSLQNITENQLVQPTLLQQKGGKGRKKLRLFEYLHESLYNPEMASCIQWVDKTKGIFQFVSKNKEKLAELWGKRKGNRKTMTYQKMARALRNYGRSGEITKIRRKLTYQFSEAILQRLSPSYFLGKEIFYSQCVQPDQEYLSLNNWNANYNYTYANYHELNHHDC
As to conditions: protein: recombinant; tags: N-terminal GST; dsDNA, one strand shown. In a few lines: as §1

For another assay, the target named is ELF4 (Homo sapiens, UniProt Q99607 1-663). As to conditions: protein: recombinant; tags: N-terminal GST; dsDNA, one strand shown. In a few lines: as §1
Sequence of ELF4 (Q99607 whole entry): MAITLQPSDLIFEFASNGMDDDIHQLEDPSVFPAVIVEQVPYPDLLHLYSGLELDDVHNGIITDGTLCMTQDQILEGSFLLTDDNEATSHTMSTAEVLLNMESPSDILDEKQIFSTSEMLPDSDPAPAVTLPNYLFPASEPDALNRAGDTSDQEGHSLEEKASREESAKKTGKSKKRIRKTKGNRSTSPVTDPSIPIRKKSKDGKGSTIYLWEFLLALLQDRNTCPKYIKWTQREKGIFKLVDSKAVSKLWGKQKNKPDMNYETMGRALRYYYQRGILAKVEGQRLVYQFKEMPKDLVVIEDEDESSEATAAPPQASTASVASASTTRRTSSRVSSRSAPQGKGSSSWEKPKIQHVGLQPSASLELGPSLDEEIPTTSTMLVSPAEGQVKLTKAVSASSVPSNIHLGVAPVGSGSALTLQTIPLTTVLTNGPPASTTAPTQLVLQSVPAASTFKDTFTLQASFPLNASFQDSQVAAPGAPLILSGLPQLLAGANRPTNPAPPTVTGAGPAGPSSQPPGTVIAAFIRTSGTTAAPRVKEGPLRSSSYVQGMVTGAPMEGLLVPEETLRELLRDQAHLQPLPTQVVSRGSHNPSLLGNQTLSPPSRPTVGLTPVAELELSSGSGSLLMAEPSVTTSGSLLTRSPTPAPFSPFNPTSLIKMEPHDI
A further assay deals with T3, ELK4 (Homo sapiens, UniProt P28324-2 1-405).
T3 sequence: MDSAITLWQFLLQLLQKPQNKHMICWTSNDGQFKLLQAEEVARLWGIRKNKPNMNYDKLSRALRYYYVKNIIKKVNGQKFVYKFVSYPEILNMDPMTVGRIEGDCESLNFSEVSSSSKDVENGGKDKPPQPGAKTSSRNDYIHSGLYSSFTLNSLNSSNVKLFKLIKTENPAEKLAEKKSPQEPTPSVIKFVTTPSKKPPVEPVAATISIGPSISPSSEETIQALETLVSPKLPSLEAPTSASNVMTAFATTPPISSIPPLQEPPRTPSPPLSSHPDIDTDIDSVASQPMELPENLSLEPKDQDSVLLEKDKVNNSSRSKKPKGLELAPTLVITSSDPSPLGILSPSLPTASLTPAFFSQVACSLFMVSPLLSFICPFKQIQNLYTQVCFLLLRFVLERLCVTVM
As to conditions: protein: recombinant; tags: N-terminal GST; dsDNA, one strand shown. Summed up: as §1

A further assay deals with T4, ETV2 (Homo sapiens, UniProt O00321 1-342).
T4 sequence: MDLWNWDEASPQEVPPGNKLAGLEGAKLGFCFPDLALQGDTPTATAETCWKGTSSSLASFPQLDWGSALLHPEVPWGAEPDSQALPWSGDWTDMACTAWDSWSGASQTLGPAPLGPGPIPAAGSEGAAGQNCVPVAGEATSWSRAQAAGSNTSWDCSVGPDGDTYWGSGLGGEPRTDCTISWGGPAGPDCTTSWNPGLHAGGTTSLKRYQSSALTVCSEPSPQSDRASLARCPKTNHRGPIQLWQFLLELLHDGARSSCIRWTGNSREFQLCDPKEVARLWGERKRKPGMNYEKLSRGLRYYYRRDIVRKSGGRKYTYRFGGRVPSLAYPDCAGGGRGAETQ
Conditions: protein: recombinant; tags: N-terminal GST; dsDNA, one strand shown. Summed up:
as §1

For the next assay, the target named is T5, ELF3 (Homo sapiens, UniProt P78545 1-371).
T5 sequence: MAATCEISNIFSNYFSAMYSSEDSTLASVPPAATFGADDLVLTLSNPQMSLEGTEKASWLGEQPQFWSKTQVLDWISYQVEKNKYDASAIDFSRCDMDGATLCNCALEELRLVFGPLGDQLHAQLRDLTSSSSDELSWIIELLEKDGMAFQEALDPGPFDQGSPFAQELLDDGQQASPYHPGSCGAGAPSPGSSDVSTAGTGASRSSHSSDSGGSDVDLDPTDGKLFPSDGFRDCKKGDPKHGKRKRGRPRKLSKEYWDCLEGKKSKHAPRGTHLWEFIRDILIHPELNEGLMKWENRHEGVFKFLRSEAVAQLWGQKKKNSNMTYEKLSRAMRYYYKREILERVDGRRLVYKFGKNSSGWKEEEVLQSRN
Conditions: protein: recombinant; tags: N-terminal GST; dsDNA, one strand shown. In a few lines: as §1

The next assay concerns the target CRX (Homo sapiens, UniProt O43186 1-299). As to conditions: protein: recombinant; tags: N-terminal GST; dsDNA, one strand shown. Summed up: as §1
The target of the next assay is ETV1 (Homo sapiens, UniProt P50549 1-477). Conditions: protein: recombinant; tags: N-terminal GST; dsDNA, one strand shown. In a few lines: as §1
Sequence of ETV1 (P50549 whole entry): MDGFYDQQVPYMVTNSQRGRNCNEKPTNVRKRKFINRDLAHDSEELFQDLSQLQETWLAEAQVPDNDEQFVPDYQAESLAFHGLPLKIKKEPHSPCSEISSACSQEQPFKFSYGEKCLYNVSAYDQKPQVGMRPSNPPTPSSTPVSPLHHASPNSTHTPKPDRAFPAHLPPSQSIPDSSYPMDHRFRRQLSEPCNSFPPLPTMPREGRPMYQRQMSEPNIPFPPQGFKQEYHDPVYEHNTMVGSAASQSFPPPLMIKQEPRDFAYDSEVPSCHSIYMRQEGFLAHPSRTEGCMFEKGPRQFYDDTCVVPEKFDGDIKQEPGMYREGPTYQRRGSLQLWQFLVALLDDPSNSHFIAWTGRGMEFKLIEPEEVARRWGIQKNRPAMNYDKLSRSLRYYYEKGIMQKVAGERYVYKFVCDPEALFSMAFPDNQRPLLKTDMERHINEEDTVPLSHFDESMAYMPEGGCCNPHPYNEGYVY
Another assay addresses T6, ERF (Homo sapiens, UniProt P50548 1-548).
T6 sequence: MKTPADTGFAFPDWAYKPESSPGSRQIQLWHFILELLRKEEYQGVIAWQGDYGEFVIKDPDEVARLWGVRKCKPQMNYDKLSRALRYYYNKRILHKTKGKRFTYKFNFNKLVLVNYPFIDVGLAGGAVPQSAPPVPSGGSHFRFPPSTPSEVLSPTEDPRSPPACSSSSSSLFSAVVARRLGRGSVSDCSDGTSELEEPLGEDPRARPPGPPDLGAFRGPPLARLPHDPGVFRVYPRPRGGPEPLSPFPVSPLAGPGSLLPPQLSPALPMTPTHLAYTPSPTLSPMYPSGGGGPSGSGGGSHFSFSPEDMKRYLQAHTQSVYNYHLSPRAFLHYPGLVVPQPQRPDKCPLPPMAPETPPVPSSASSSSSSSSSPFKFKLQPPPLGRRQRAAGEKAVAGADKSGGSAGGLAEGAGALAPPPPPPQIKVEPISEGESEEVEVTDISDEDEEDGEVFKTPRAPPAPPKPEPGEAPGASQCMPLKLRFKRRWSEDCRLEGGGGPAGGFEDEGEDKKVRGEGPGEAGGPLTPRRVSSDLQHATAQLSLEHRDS
As to conditions: protein: recombinant; tags: N-terminal GST; dsDNA, one strand shown. Summed up:
as §1

The next assay addresses T7, ETV3L (Homo sapiens, UniProt Q6ZN32 1-361).
T7 sequence: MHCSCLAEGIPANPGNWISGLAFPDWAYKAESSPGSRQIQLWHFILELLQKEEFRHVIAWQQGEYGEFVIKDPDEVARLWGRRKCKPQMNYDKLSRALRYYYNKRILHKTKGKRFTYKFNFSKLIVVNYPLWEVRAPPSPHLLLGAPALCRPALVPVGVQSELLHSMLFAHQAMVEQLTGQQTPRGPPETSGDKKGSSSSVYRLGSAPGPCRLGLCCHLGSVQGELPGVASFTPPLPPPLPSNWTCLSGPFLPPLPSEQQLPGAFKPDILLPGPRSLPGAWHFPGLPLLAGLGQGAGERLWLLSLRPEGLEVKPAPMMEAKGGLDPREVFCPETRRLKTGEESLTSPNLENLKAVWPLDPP
Conditions: protein: recombinant; tags: N-terminal GST; dsDNA, one strand shown. In a few lines:
as §1

A further assay has as its target T8, ETS2 (Homo sapiens, UniProt P15036 1-469).
T8 sequence: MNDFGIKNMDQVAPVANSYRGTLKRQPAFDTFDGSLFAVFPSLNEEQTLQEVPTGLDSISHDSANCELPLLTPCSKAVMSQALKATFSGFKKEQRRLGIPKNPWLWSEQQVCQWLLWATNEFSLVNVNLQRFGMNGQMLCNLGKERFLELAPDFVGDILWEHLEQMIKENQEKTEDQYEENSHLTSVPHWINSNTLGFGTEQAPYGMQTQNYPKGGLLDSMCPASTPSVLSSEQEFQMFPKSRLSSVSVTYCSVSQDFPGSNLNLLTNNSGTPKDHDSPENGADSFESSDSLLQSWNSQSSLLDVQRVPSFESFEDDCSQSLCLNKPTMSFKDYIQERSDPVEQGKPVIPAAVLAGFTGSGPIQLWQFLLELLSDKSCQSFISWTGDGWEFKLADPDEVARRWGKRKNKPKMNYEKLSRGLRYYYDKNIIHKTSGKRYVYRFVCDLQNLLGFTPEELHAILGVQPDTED
Conditions: protein: recombinant; tags: N-terminal GST; dsDNA, one strand shown. Summed up: as §1

For another assay, the target named is T9, SPDEF (Homo sapiens, UniProt O95238 1-335).
T9 sequence: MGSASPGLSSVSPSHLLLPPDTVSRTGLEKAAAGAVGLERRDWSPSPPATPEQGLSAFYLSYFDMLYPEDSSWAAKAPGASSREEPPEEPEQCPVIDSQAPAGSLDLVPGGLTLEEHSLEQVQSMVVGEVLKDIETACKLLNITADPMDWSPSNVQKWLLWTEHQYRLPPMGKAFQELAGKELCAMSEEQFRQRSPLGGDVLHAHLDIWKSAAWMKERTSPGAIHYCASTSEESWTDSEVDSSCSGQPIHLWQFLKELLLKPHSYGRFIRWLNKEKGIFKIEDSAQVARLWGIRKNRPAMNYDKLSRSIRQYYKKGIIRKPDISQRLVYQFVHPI
Conditions: protein: recombinant; tags: N-terminal GST; dsDNA, one strand shown. Summed up: as §1

Another assay has as its target T10, ETV7 (Homo sapiens, UniProt Q9Y603 1-341).
T10 sequence: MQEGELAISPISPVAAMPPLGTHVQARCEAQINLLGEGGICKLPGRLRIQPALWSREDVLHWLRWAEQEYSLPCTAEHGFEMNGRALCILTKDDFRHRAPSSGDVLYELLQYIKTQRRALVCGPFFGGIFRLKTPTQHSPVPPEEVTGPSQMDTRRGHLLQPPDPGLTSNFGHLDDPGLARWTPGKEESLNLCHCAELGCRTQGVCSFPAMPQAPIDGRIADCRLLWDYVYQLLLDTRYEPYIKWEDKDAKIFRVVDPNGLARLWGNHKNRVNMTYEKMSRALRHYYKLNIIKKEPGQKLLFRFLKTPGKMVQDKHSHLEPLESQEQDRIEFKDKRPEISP
Conditions: protein: recombinant; tags: N-terminal GST; dsDNA, one strand shown. In a few lines: as §1

A further assay has as its target T11, ELF5 (Homo sapiens, UniProt Q9UKW6-2 1-255).
T11 sequence: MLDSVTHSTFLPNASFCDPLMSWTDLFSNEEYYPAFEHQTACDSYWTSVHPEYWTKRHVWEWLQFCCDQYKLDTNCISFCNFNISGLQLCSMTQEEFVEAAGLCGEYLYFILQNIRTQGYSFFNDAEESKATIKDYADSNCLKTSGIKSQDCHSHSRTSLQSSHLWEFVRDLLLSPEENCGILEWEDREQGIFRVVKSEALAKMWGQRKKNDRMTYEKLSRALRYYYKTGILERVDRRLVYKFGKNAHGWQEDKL
Conditions: protein: recombinant; tags: N-terminal GST; dsDNA, one strand shown. Summed up:
as §1

Another assay addresses T12, ETV3 (Homo sapiens, UniProt P41162-2 1-143).
T12 sequence: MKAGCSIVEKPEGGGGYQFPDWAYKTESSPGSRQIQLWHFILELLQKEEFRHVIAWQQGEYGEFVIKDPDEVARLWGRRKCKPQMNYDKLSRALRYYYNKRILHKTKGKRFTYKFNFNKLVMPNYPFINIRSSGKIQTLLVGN
Conditions: protein: recombinant; tags: N-terminal GST; dsDNA, one strand shown. Summed up: as §1

A further assay addresses ETV6 (Homo sapiens, UniProt P41212 1-452). Conditions: protein: recombinant; tags: N-terminal GST; dsDNA, one strand shown. In a few lines:
as §1

Sequence of ETV5 (P41161 whole entry): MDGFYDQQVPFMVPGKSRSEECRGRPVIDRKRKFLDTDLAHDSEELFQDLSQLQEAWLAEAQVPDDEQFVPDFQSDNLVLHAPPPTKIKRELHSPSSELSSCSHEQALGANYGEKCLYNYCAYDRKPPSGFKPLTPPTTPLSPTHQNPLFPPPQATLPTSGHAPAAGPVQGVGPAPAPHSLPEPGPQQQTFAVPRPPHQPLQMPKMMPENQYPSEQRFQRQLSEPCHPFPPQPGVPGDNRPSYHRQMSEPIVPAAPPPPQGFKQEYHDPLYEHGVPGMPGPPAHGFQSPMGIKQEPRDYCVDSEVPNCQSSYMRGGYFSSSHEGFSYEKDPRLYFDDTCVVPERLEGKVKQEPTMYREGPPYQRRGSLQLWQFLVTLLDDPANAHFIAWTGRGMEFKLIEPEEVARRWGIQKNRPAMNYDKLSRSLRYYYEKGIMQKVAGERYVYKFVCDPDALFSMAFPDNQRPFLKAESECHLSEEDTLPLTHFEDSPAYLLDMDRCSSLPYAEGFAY
Sequence of CRX (O43186 whole entry): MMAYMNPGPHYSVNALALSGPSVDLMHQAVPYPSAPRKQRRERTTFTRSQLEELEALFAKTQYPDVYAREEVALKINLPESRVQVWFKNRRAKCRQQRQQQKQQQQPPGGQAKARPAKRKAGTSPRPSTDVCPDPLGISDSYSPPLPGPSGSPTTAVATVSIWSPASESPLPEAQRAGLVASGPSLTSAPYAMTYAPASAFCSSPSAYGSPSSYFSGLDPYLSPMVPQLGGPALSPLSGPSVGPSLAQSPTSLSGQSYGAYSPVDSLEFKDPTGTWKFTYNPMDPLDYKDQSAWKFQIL
Sequence of HSF1 (Q00613 whole entry): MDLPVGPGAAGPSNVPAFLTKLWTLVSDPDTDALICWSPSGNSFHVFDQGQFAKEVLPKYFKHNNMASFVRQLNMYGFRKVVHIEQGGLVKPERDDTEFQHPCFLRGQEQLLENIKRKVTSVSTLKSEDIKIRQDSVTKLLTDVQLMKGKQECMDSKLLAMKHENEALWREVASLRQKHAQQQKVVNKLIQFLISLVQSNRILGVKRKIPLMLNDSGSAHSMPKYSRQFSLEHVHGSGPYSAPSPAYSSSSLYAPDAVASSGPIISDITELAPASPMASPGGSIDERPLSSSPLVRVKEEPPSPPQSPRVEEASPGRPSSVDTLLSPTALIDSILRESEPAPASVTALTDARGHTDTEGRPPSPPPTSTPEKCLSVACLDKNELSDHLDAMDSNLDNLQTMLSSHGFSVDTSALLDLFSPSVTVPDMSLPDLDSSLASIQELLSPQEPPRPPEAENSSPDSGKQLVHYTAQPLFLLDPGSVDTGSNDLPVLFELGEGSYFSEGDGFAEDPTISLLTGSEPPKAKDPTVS
Sequence of ETV6 (P41212 whole entry): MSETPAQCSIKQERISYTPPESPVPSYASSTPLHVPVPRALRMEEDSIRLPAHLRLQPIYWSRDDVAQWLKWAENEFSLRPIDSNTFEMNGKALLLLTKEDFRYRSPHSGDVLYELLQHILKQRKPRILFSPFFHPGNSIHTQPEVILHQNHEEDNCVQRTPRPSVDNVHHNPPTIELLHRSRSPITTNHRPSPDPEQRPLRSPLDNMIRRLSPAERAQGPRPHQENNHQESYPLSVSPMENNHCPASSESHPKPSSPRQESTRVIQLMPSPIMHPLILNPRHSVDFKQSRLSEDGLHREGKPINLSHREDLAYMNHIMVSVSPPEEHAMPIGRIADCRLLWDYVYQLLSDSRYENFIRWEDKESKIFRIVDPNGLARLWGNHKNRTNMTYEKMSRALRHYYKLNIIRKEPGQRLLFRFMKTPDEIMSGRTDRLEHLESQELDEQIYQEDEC

As to AAACAC, the binding signal with FEV is 1.31 fold enrichment (6-mer frequency, TF over GST control); in the assay with ETV5 it was 1.24 fold enrichment (6-mer frequency, TF over GST control); in the assay with HSF1 it was 1.09 fold enrichment (6-mer frequency, TF over GST control); in the assay with SPIC, 1.24 fold enrichment (6-mer frequency, TF over GST control); with ELF4 it was 1.34 fold enrichment (6-mer frequency, TF over GST control); in the assay with ELK4, 1.27 fold enrichment (6-mer frequency, TF over GST control). The binding signal in the assay with ETV2 was 1.36 fold enrichment (6-mer frequency, TF over GST control); in the assay with ELF3, 1.33 fold enrichment (6-mer frequency, TF over GST control); with CRX, 1.05 fold enrichment (6-mer frequency, TF over GST control); in the assay with ETV1 it was 1.26 fold enrichment (6-mer frequency, TF over GST control); in the assay with ERF it was 1.34 fold enrichment (6-mer frequency, TF over GST control); in the assay with ETV3L, 1.37 fold enrichment (6-mer frequency, TF over GST control). The binding signal in the assay with ETS2 is 1.38 fold enrichment (6-mer frequency, TF over GST control); in the assay with SPDEF it was 1.31 fold enrichment (6-mer frequency, TF over GST control); with ETV7 it was 1.34 fold enrichment (6-mer frequency, TF over GST control); with ELF5, 1.3 fold enrichment (6-mer frequency, TF over GST control); with ETV3, 1.33 fold enrichment (6-mer frequency, TF over GST control); in the assay with ETV6 it was 1.32 fold enrichment (6-mer frequency, TF over GST control).
